Hit rate of the full screen: of about 290,000 compounds, about 3,100 (1.1%) were called active. Cut-off read from the data, not from the text of the source: active = inhibition above about 16% (passing the limit was not always enough); inactive = the rest. The entries come from a sample that favours actives as a whole.
The compounds below were run against Neuropeptides B/W receptor type 1 (Homo sapiens) (UniProt P48145) (assay: blockers of human neuropeptide B/W receptor 1 – cell-based, fluorescence, single concentration, primary screen (AID 1861;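 note: cells stimulated with the agonist NPW; 0% = agonist with vehicle and 100% = vehicle without agonist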)). Conditions: GPR7-expressing cells, fluorescence antagonist assay; at 4.4 µM; active compounds read high.
Sequence of Neuropeptides B/W receptor type 1 (Homo sapiens) (P48145 whole entry, looked up): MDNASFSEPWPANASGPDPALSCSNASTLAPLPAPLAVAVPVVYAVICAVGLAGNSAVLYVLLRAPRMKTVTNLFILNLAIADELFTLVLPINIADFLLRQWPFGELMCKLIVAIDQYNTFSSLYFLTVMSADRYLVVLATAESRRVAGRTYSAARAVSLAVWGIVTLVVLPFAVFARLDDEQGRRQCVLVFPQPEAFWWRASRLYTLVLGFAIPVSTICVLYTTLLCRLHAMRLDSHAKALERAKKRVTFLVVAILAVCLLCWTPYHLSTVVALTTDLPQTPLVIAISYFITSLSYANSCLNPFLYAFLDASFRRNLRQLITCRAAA

inhibition, inactive:
Cc1nc2ccc(S(=O)(=O)N(C)CC(=O)NC(C)c3ccccc3)cc2s1 (centres undefined) 2.55%
CCOc1ccc(S(=O)(=O)NCCCn2ccnc2)cc1NC(C)=O -14.2%
COc1ccc(CN(C)C(=O)Cc2ccsc2)c(OC)c1OC 8.02%
COc1ccc(-n2nc(C(=O)NCC(=O)N3CCN(c4ccccc4OC)CC3)c3ccccc3c2=O)c(OC)c1 1.21%
Cc1cccc(C2C3=C(CCCC3=O)N=C3c4ccccc4C(=O)C32)c1 (centres undefined) -14.3%
Cc1ccc(Nc2nnc(SCC(=O)c3cc4ccccc4o3)s2)cc1C -6.61%
COC(=O)c1cc(N2CCNCC2)nc2ccccc12 1.6%
COc1ccccc1-n1c(SCC(=O)Nc2cccc(C(=O)O)c2)nnc1-c1ccccc1O -17.1%
COc1ccccc1N1CCN(c2ccc([N+](=O)[O-])nc2)CC1 -2.36%
CCOc1cc2[nH]c(=S)n(Cc3ccc(C(=O)N4CCN(C)CC4)cc3)c(=O)c2cc1OCC 2.37%
CCOC(=O)C1(CCOc2ccccc2)CCN(Cc2cc(OC)cc(OC)c2)CC1 15.4%
CCOc1ccc2nc(N(CCN(C)C)C(=O)c3ccc4ccccc4c3)sc2c1 3%
OC(CNCc1ccc2c(c1)OCO2)COc1ccccc1 (centres undefined) -0.63%
Nc1ccn(C2CC(O)C(CO)O2)c(=O)n1 (centres undefined) -7.05%
O=C(COC(=O)c1ccccc1SCC(=O)NC1CCCCC1)NC1CCCCC1 4.41%
O=C(c1ccc(Cl)cc1)c1cnc(Nc2ccccc2)s1 7.11%
CC(=O)Nc1ccc(Oc2ccc3c(c2)C(=O)NC3=O)cc1 7.14%
COc1cccc(CNS(=O)(=O)c2csc(C(N)=O)c2)c1 -3.2%
COc1ccc(CCNC(=O)C(=O)NCC2OCCN2S(=O)(=O)c2cccs2)cc1OC (centres undefined) -18.7%
O=C(CSCc1ccc([N+](=O)[O-])cc1)Nc1cccc(C(=O)Nc2ccccc2C(=O)O)c1 -8.22%
O=C(CN1CCC(NC(=O)Nc2ccccc2)CC1)Nc1cccc([N+](=O)[O-])c1 -1.48%
CC(=O)Nc1ccc(NC(=O)CSc2nnnn2-c2ccccc2F)cc1 -7.45%
CC1=C/C(=N\OS(=O)(=O)c2ccccc2)C=CC1=O -2.03%
O=C(NC(=S)NC1CCCCC1)c1ccc(Cl)cc1 -18.6%
O=C(NC(=O)c1ccccc1)NC(=O)c1ccccc1 6%
COc1cc2ccccc2cc1C(=O)Nc1ccc(NC(=O)c2cccs2)cc1 -3.15%
COc1ccc2c(c1)c(C(=O)N/N=C/c1cccs1)c(C)n2C -1.8%
CCOC(=O)C1=C(C)NC(SC)=NC1c1ccccc1 (centres undefined) -17%
COc1ccccc1NC(=O)CSc1nc2sc3c(c2c(=O)n1-c1ccccc1)CCN(C)C3 4.04%
O=C(CSc1ccc(-c2ccc(Br)cc2)nn1)NCC1CCCO1 (centres undefined) -0.63%
COc1ccc(C(=O)N2CCc3cc(OC)c(OC)cc3C2c2cccc([N+](=O)[O-])c2)cc1 (centres undefined) -1.43%
NC(=O)C1CCN(C(=O)/C(=C/c2ccco2)NC(=O)c2ccccc2)CC1 -7.3%
O=C(Nc1ccc(C2CC2(Cl)Cl)cc1)c1cccc([N+](=O)[O-])c1 (centres undefined) -6.54%
CCN(CC)Cc1c(C(=O)N/N=C/c2cccc(OCc3ccc(F)cc3)c2)nnn1-c1nonc1N 6.35%
COc1cc(OC)c(-n2c(C)cc(C=O)c2C)cc1Cl -3.29%
COC(=O)CCC(=O)N1CCCC(CO)(Cc2ccccc2)C1 (centres undefined) -0.55%
Cc1cccc(OCC(=O)NC(=S)Nc2ccccc2N2CCOCC2)c1 -14.9%
CC(C)N1CCC(NC(=O)Nc2ccccc2)CC1 -11.8%
Oc1ccccc1CNc1ncc(Br)cc1Br -17.9%
Cc1c(C(=O)O)nnn1-c1nonc1N -7.01%
O=C(c1ccc(S(=O)(=O)N2CCCC2)cc1)N1CCN(c2ccccc2F)CC1 -4.62%
O=C(NC1CCCCC1)C1c2ccccc2C(=O)N1Cc1ccco1 (centres undefined) -11.8%
Cc1cccc(N(C(=O)c2csnn2)C(C(=O)NCc2ccccc2)c2ccncc2)c1 (centres undefined) -21.8%
CS(=O)(=O)c1ccc(-c2nnn(CC(=O)Nc3ccc4c(c3)OCCO4)n2)cc1 11.6%
CCOC(=O)C1CCN(C(=O)CN2C(=O)c3cccnc3Oc3ccc(C)cc32)CC1 -8.59%
CC(C(=O)NC1CCS(=O)(=O)C1)N1C(=O)/C(=C/c2ccc(Cl)cc2)SC1=S (centres undefined) 14.5%
CCn1c(COc2ccccc2)nnc1SCC(=O)NCc1ccco1 3.08%
Cc1ccccc1C(=O)OC1OC(=O)C(Cl)=C1Nc1ccccc1 (centres undefined) 0.02%
CC(=O)N1c2ccc(S(=O)(=O)N3CCCC(C(=O)Nc4cccc(Cl)c4)C3)cc2CC1C (centres undefined) 2.68%
CC1CN(C(=O)CCC(=O)NC2CCN(Cc3ccccc3)CC2)c2ccccc2O1 (centres undefined) -0.83%
Cc1c(CCC(=O)N[C@@H](CC(C)C)C(=O)O)c(=O)oc2c(C)c3oc4c(c3cc12)CCCC4 -11.3%
CN(C)CCCNC(=S)N1CCN(c2nc(-c3ccccc3)cs2)CC1 5.73%
CCOC(=O)c1cnc2ccc(F)cc2c1Nc1ccc2c(c1)OCCO2 -2.1%
Cc1ccc(O)c(NC(=O)COc2cc(C)ccc2C)c1 10.6%
CCCC(C)c1nnc(NC(=O)C2CC(=O)N(c3ccc(OCC)cc3)C2)s1 (centres undefined) 0.56%
N#Cc1ccccc1NC(=O)c1ccc2c(c1)OCO2 -3.22%
CN1CCN(CCNC(=O)Nc2ccc([N+](=O)[O-])cc2)CC1 1.21%
CCCCSCCCNC(=O)C1CCC(CNS(=O)(=O)c2ccc(NC(C)=O)cc2)CC1 (centres undefined) 3.79%
O=C1OC(OC(=O)c2ccccc2Br)C(N2CCOCC2)=C1Cl (centres undefined) -8.99%
COc1cccc(-n2c(SCC(=O)c3c[nH]c4ccccc34)nc3ccccc3c2=O)c1 -11.6%
O=C(/C=C/c1cccs1)c1cc(Cl)ccc1OC(=O)N1CCOCC1 -2.52%
Cc1nn(Cc2ccccc2)c(Cl)c1C(=O)OC1CCOC1=O (centres undefined) -6.27%
COc1ccccc1C(=O)N1C(CC(=O)Nc2ccccc2C)C(=O)NC2CCCCC21 (centres undefined) -5.63%
O=C(/C=C/Sc1ncn[nH]1)c1ccc(Cl)cc1 4.91%
COC(=O)c1ccc(NC(=O)c2ccccc2NS(=O)(=O)c2ccccc2)cc1 17.3%
CCC(C(=O)OCC(=O)Nc1ccc(C(=O)Nc2ccc(OC)cc2)cc1)c1ccccc1 (centres undefined) 0.99%
O=C(CSc1nc2cccnc2n1Cc1ccccc1)N1CCc2ccccc21 -12%
COc1cccc(CNc2nc(C(F)(F)F)nc3ccccc23)c1 -8.14%
Cc1ccc(SCc2c(C(=O)N/N=C/c3cccnc3)nnn2-c2nonc2N)cc1 -12%
Cc1ccc2nc3n(c(=O)c2c1)CCC3 -5.32%
Cc1ccc(CN2CCN(Cc3cn(C)nc3-c3ccccc3)CC2CCO)o1 (centres undefined) -17.8%
CCCC(=O)Nc1nc2ccc(NC(=O)c3cccnc3)cc2s1 3.59%
Oc1ccccc1N1CCN(c2ncnc3sc(-c4ccccc4)cc23)CC1 -12.8%

inhibition, active:
Cc1c(CCO)c(=O)n(-c2ccccc2)n1S(=O)(=O)c1ccc(F)cc1 33%
Cc1ccc(NC(=O)CN2CCC3(O)CCCCC3C2c2ccc3c(c2)OCO3)c(C)c1 (centres undefined) 21.5%
c1ccc2c(c1)CSc1sccc1C2=C1CCNCC1 24.5%
O=C(NC(=O)c1ccccc1)Nc1ccccc1O 40.9%
O=C(CC(O)(C(F)(F)F)C(F)(F)F)Nc1ccc(Cl)c(Cl)c1 28.9%
Cc1ccccc1NC(=S)NC(=O)Cc1ccc(Cl)cc1 56.5%
CCOC(=O)C1CSC(CC(=O)Nc2ccc(OCC)cc2)C(=O)N1 (centres undefined) 31.6%
O=[N+]([O-])/C=C/c1ccc2c(ccn2Cc2ccccc2)c1 50.9%
COc1ccccc1CNC(=O)COc1ccc(C)nc1[N+](=O)[O-] 25.7%
Cc1cc(Cl)ccc1OCCCC(=O)Nc1cccc(-n2cnnn2)c1 37.4%
N=c1c2c(-c3ccccc3)c(-c3ccccc3)n(Cc3ccccc3)c2ncn1CCCO 27.3%
CCn1c2ccc(F)cc2c2nnc(SCCN3CCOCC3)nc21 77.2%
COc1ccc(Nc2cc(C)nc(-n3nc(C)cc3C)n2)cc1 20.7%
COCCCNC(=S)N1CCN(c2nc(-c3cccc(OC)c3)cs2)CC1 42.1%
C=CCC1(CC=C)CCCN1C(=O)c1cc(COc2ccc(-n3cncn3)cc2)on1 29.1%
CCc1ccc(NC(=O)c2ccc(Cn3cc([N+](=O)[O-])cn3)cc2)cc1 23.8%

— PubChem BioAssay AID1861 (The Scripps Research Institute Molecular Screening Center, 2009)
